Screening data deposited in PubChem by National Center for Advancing Translational Sciences (NCATS).
Sampled rows, rich in hits. Any-hit rate of the full collection: about 18%.
GCN5L2 inh = GCN5L2 (KAT2A) acetyltransferase inhibition. GCN5L2 HAT assay, ThioGlo1 CoA-SH fluorescence. Potency, µM (top dose mostly 58.9 µM), inactives show at the highest dose activity change, negative = inhibition, most hits filed as inhibitors. Q92830. hit rate 0.21% among 390,000
Target sequence (Q92830 whole entry, looked up): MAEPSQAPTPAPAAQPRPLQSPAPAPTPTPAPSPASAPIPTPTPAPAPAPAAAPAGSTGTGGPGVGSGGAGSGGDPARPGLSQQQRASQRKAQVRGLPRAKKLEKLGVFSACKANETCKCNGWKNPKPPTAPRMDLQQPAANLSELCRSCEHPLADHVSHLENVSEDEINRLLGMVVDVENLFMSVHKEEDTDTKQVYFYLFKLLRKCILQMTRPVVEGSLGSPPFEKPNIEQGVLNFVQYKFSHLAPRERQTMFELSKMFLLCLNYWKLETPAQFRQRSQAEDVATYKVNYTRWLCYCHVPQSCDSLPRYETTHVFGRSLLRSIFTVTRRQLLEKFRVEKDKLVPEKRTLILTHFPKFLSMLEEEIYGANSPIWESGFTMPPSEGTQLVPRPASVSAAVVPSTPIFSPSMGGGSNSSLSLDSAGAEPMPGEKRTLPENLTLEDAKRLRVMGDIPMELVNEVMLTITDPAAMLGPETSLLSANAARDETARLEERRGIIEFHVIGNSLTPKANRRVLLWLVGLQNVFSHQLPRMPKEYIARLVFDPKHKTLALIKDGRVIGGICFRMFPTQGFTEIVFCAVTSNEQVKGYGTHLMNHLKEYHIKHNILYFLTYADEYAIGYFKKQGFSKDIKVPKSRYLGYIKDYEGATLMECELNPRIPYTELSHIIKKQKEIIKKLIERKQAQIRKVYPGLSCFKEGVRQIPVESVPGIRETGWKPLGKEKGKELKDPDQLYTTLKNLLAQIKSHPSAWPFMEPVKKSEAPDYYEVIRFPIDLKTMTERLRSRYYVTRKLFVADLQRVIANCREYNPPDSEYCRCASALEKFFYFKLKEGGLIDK
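ThioGlo1-coupled HAT assay: 20nM GCN5L2, 70uM acetyl-CoA, 75uM H3(1-25) peptide, pH 7.5. Fluorescence read at 340/540nm at start and after 20 min at room temperature.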
PLK1 PBD block = inhibitors of human PLK1 polo-box domain binding; Plk1 PBD binding of FITC phosphopeptide, fluorescence polarization; Potency, µM, inactives show max response, negative = inhibition, actives largely listed as inhibitors; hit rate 2.8% among 360,000; also: series mostly up to about 57 µM; nearly all actives have a fitted effect of over 65% in size
VDR inhibitor = inhibitors of human vitamin D receptor | P11473 | VDR-SRC2-3 peptide fluorescence polarization, 2 h | Potency, µM, for inactives: max response, negative = inhibition, actives largely listed as inhibitors | hit rate 0.93% among 400,000 | AID 504847
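Fluorescence polarization assay of small-molecule disruption of VDR binding to coregulator peptide SRC2-3. Compounds and controls pin-transferred, then read after 2 h incubation at ambient room temperature.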
TDP1 block = blocks human tyrosyl-DNA phosphodiesterase 1 | hit rate 0.28% among 350,000 | Q9NUW8 | Potency, µM (highest dose often 130 µM), for inactives: at the highest dose activity change, negative = inhibition, hits mostly inhibitors | recombinant TDP1, AlphaScreen DNA substrate cleavage; also: nearly all actives have a fitted effect of over 40% in size
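Steps: enzyme plus compound, 15 min RT; add biotin/phosphotyrosine-FITC oligonucleotide (15 nM final), react 5 min; add donor/acceptor beads (10 ug/ml final), 10 min; read AlphaScreen. Tdp1 at 1 nM final.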
TDP1 cell CPT = DT40-hTDP1 cell growth loss with CPT. chicken DT40 Tdp1-/-;hTDP1 cells + 20 nM CPT, ATP luminescence, 48 h. Potency, µM (top dose mostly 46.2 µM), without a hit: at the top dose activity change, negative = growth inhibition, hits mostly inhibitors. hit rate 12% among 420,000; also: nearly all actives have a fitted effect of over 55% in size
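Cell growth measured by CellTiter-Glo luminescence after a minimum 48 h, 37 C compound exposure with 20 nM CPT in Tdp1-knockout DT40 cells stably expressing hTDP1, seeded 400/well; qHTS titration format.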
DT40 TDP1 no CPT = qHTS for Inhibitors of human tyrosyl-DNA phosphodiesterase 1 (TDP1): qHTS in cells in absence of CPT. DT40 Tdp1-/- hTDP1 cells, no CPT, ATP luminescence, 48 h. Potency, µM (titrated, usually from 46.2 µM), inactives show at the top dose activity change, negative = growth inhibition, hits mostly inhibitors. hit rate 15% among 420,000. AID 686978, 2013; also: nearly all actives have a fitted effect of over 55% in size
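No-CPT arm: Tdp1-/-;hTDP1 DT40 cells (400/well) plus compounds, incubated ≥48 hr at 37 °C. Readout CellTiter-Glo luminescence.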
An asterisk follows results filed as active; u = inconclusive; x = no result given; [ ] = remark or other dose. Calls follow the shape of the dose curve; as a rule, active = well fitted curve in the direction sought with a large enough effect; inconclusive = small, poorly fitted or top-dose-only effect, or another doubt; inactive = no such curve, though single readings can be large; an effect the other way counts as inactive or inconclusive. % is scaled to controls: 0 for no effect and ±100 for the full control effect; potency is read from the fitted curve at half-maximal effect.

SMILES | GCN5L2 inh | PLK1 PBD block | VDR inhibitor | TDP1 block | TDP1 cell CPT | DT40 TDP1 no CPT
CCOC(=O)c1[nH]c2cc(OC)c(OC)cc2c1NC(=O)C(C)N1CCN(Cc2ccccc2)CC1 (stereo unspecified) | -1% | -2% | 8% | 0% | u | 18µM*
O=C(NCC(=O)N1CCN(C(c2ccccc2)c2ccccc2)CC1)c1ccc(Br)o1 | -27% | 2% | -11% | 3%[56.1 µM] | u | u
CCOC(=O)c1ccccc1NC(=O)N1CC(C)Oc2ccc(C)cc21 (stereo unspecified) | -10% | x | 10% | 4% | u | u
CC12CCC(C/C1=N\N=C1\NC(=O)/C(=C\c3cccc(Br)c3)S1)C2(C)C (stereo unspecified) | -20% | 30µM* | -1% | 3% | u | u
CCCCCCCCC(C)O (stereo unspecified) | 15% | x | 1% | 6% | x | x
Cc1cccc(COC[C@H](Cc2ccccc2)N2CCN(C(=O)c3ccc(Cl)c(Cl)c3)CCC2=O)c1 | x | -17% | x | x | u | u
O=c1[nH]c(SCc2ccc(F)cc2Cl)nc2ccccc12 | -12% | -18% | -1% | 0% | -42% | 21µM*
O=C(OCC(=O)N(CCc1ccccc1)Cc1ccccc1)c1cccc(S(=O)(=O)N2CCOCC2)c1 | x | -11% | 11% | x | u | 7.3µM*
CCOc1ccc(C(=O)c2cn(Cc3ccc(OC)cc3)c3cc(OC)c(OC)cc3c2=O)cc1 | -18% | x | -2% | 5% | u | 18µM*
O=C(c1ccc2c(c1)N(Cc1ccc(Cl)cc1)C(=O)c1ccccc1S2=O)N1CCC(Cc2ccccc2)CC1 (stereo unspecified) | 0% | x | -1% | 1% | 12µM* | 9.2µM*
Nc1ccc(S(=O)(=O)N2CCC(Cc3ccccc3)CC2)cc1 | -8% | 3% | 18% | x | u | -29%
CC(=O)c1cccc(CN2CCC(CO)(CCOc3ccccc3)CC2)c1 | -6% | -4% | -16% | x | -3% | 1%
C[C@H]1CN([C@@H](C)CO)C(=O)c2cccc(NC(=O)C3CC3)c2O[C@H]1CN(C)Cc1ccc(C(F)(F)F)cc1 | -2% | -12% | 7% | 0% | -28% | u
CS(=O)(=O)c1nc(-c2ccc(Br)cc2)n[nH]1 | -2% | -5% | -10% | -5% | -11% | -18%
C=C(CCO)C1=CCN(S(=O)(=O)C(C)(C)C)[C@H]1CCO | x | -9% | 3% | x | -4% | -3%
CCC(C)Sc1cccc(-c2nc3cc(C)ccn3c2NCc2ccccc2)c1 (stereo unspecified) | -22% | -8% | -21% | -2% | 23µM* | u
O=C(CN1Cc2ccccc2OC(c2ccsc2)C1)NCC1OCCc2ccccc21 (stereo unspecified) | x | x | x | x | 26%[9.04 µM] | -31%
CC(=O)Oc1cc2oc(=O)c3c(c2cc1Cl)CCC3 | -9% | 6µM* | -16% | -1% | -2% | -5%
O=C(/C=C/c1ccc(Cl)cc1Cl)Nc1cccc(S(=O)(=O)NC2=NCCC2)c1 | -18% | 17µM* | u | 5% | 16µM* | u
COc1ccc(C(=O)OCC(=O)N2CCN(S(=O)(=O)c3ccc(C)cc3)CC2)cc1[N+](=O)[O-] | x | 0% | 82% | x | -8% | u
CCCCC(=O)NC(=S)Nc1ccc(Cl)c(C(=O)O)c1 | -2% | -12% | -7% | 1% | 13% | -13%
Cc1noc(C)c1-c1ccc(C(=O)NCc2cccnc2)c2occc12 | x | -8% | x | x | 13µM* | 18µM*
CCOC(=O)c1ccc(S(=O)(=O)N2CCN(C/C=C/c3ccccc3)CC2)cc1 | -7% | 3% | -2% | 1% | u | 13µM*
O=C(Nc1ccc2c(c1)OCO2)c1cc(C2CCCCN2C(=O)CCCc2ccccc2)on1 (stereo unspecified) | x | 2% | x | x | u | u
COc1cc(OC)cc(-c2sc3ccc(OC)cc3c2C#CCO)c1 | -11% | -1% | -29% | -4% | u | 21µM*
SMILES | GCN5L2 inh | PLK1 PBD block | VDR inhibitor | TDP1 block | TDP1 cell CPT | DT40 TDP1 no CPT
Nc1ncnc2c1ncn2C1CCCO1 (stereo unspecified) | -3% | 1% | 5% | 10% | 3% | -7%
NC(=O)c1ccc(NC(=O)C2CCN(S(=O)(=O)Cc3ccccc3)CC2)cc1 | -2% | x | 15% | 0% | -10% | -9%
O=C(NCC1CCCO1)C(c1ccc(F)cc1)N(C(=O)Cn1nnc(-c2ccc(F)cc2)n1)c1cccc(O)c1 (stereo unspecified) | -12% | -2% | 6% | -2% | u | 9.2µM*
Cc1nn(-c2ccccc2)c2c1CC(=O)Nc1ccccc1-2 | x | 3% | -1% | x | 0.65µM* | 0.82µM*
C#CCOCCOCCOCCNc1nc(N2CCN(C(=O)[C@H](CO)n3cc([C@@H](N)C(C)C)nn3)CC2)nc(N2CCN(C(=O)[C@H](CO)n3cc([C@@H](N)C(C)C)nn3)CC2)n1 | x | 1% | -25% | x | 0% | -15%
CC(=O)Nc1cccc(-c2cn3ccc(C)cc3n2)c1 | -5% | 1% | 1% | -6% | -16% | -8%
COc1ccc(Nc2cc(C)c3cc(NC(=O)Cc4c(F)cccc4Cl)ccc3n2)cc1 | -3% | x | 11% | 5% | 16µM* | 13µM*
O=C(NCC1CCCO1)c1cccc(NS(=O)(=O)c2ccc(Br)cc2)c1 (stereo unspecified) | -11% | -10% | -17% | 1% | -3% | u
Cc1ccc(-c2cc(C(=O)N3CCN(S(=O)(=O)c4ccc(Br)cc4)CC3)[nH]n2)c(C)c1 | -4% | x | 10% | 5% | u | u
CCCC[C@@H]1Cc2[nH][nH]c(=O)c2[C@@H](c2ccc(Cl)cc2)O1 | x | -22% | x | x | -14% | -21%
COc1cc(NC(=O)c2cc(C)nc3c2c(C)nn3-c2ccccc2Cl)cc(OC)c1 | -12% | x | -6% | 8% | u | 23µM*
COc1cc(F)ccc1-c1csc(C(O)c2ccc(F)c(F)c2)n1 (stereo unspecified) | x | -2% | x | x | u | 13µM*
CCN(CC)S(=O)(=O)c1cccc(C(=O)OCC(=O)c2ccc3c(c2)OCCO3)c1 | -5% | -7% | -17% | 0% | -26% | u
CC1=C(C(=O)OCc2ccc3c(c2)OCO3)C(c2ccc(Cl)cc2)NC(=O)N1 (stereo unspecified) | -5% | -2% | -3% | 6% | 2.3µM* | 2.9µM*
Cc1ccc(-n2c(C)cc(C(=O)CSc3nncs3)c2C)cc1 | -16% | 0% | -9% | 9% | 10µM* | 21µM*
O=C(O)c1ccccc1Nc1cccc(OCc2ccc3ccccc3n2)c1 | 28µM* | -8% | -12% | 6%[56.1 µM] | u | u
